Bioassay records deposited in PubChem by The Scripps Research Institute Molecular Screening Center.
proKLK7 act = proKLK7 zymogen activators, primary screen, biochemical, fluorescence intensity; Kallikrein-7 (Homo sapiens), P49862; purified proKLK7, EDANS-DABCYL substrate fluorescence; 100% is mature enzyme control, 0% vehicle; activation, % at 7 µM; 370,000 tested, 0.9% active; AID 652039, 2013;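 active = activation above the mean of all tested compounds plus 3 SD, computed per campaign excluding outliers beyond control limits, cut at about 13% in these data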
Target sequence (P49862 whole entry, looked up): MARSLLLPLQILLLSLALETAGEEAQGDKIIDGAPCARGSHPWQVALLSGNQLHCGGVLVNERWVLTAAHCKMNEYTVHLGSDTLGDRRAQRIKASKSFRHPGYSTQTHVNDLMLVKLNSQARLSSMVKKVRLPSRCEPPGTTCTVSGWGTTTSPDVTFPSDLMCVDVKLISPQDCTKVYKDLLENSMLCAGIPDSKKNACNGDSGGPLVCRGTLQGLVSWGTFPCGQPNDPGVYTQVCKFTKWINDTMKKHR
PLCg1 inh = PLC-gamma1 enzyme inhibitors, primary screen, biochemical, fluorescence, purified enzyme; inhibition, % at 12.2 µM; fluorogenic substrate; 370,000 tested, 0.84% active; 1-phosphatidylinositol 4,5-bisphosphate phosphodiesterase gamma-1 (Homo sapiens), P19174; AID 720700, 2013; in the data active = inhibition above about 9.5%
ADAM10 inh = human ADAM10 inhibitors, primary screen, biochemical, QFRET, HTS; 370,000 tested, 0.62% active; Disintegrin and metalloproteinase domain-containing protein 10 (Homo sapiens), O14672; inhibition, % at 7 µM; recombinant ADAM10, EDANS/DABCYL FRET peptide cleavage, 3 h; AID 720582, 2013;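 active = inhibition above a per-campaign cutoff equal to the mean of compounds falling between control-based bounds plus 3 SD, cut at about 20% in these data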
PLCb3 inh = human PLC-beta3 inhibitors, primary screen, biochemical, fluorescence; AID 720704, 2013; 1-phosphatidylinositol 4,5-bisphosphate phosphodiesterase beta-3 (Homo sapiens), Q01970; Purified PLC-beta3, fluorogenic substrate; inhibition, % at 12.2 µM; 370,000 tested, 0.18% active; in the data active = inhibition above about 11%
ADAM17 inh = ADAM17 inhibitors, primary screen, biochemical, QFRET; Disintegrin and metalloproteinase domain-containing protein 17 (Homo sapiens), P78536; recombinant ADAM17, EDANS/DABCYL FRET peptide cleavage; inhibition, % at 6.95 µM; 370,000 tested, 0.83% active; AID 720648, 2013;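 active = inhibition above the mean of compounds lying between control limits plus 3 SD, set per campaign, cut at about 8.5% in these data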
ADAM10 confirm = human ADAM10 inhibitors, confirmation, biochemical, QFRET, triplicate; inhibition, % at 6.95 µM; ADAM10 QFRET peptide cleavage, EDANS fluorescence; shares compounds with ADAM10 inh; AID 743208, 2013; 2,100 tested, 1% active;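 active = inhibition above about 20% chosen separately for each screening run, limit read from the data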
ADAM17 ctr = ADAM17 inhibitors, counter-screen for ADAM10 exosite inhibitor project, biochemical, QFRET, high throughput. shares compounds with ADAM10 inh. ADAM17 QFRET peptide cleavage, EDANS fluorescence. inhibition, % at 6.95 µM. 2,100 tested, 0.5% active. AID 743214, 2013;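 active = mean triplicate inhibition above the solvent-only control wells' mean plus 3 SD, cut at about 12% in these data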
Each line names hits and unclear results; the compound was inactive in the other large screens (follow-up assays come after a bar, where shown). Hits are enriched below; roughly 2.9% of the tested compounds scored in any of these assays.

CCN(CC)C(=O)CC[C@H]1CC[C@]2(CCCN(C(=O)c3ccno3)C2)O1	none
Cc1c(N2C(=O)/C(=C3/C(=O)N(C)c4ccccc43)SC2=S)c(=O)n(-c2ccccc2)n1C	none
Cc1ccc(C(=O)C2CCN(CC(=O)N3CC(C)CC(C)C3)CC2)cc1 (stereo not drawn)	none
CCO[C@H]1OC(C(=O)NCc2ccccc2)=C[C@@H](c2ccc(C(F)(F)F)cc2)[C@@H]1CCCO	ADAM10 inh 22 | ADAM10 confirm inactive | ADAM17 ctr inactive
CN(C)S(=O)(=O)c1cccc(NC(=O)COC(=O)CCSc2ccc(Cl)cc2)c1	ADAM10 inh 21 | ADAM10 confirm inactive | ADAM17 ctr inactive
COc1ccccc1NC(=O)Nc1ccc(-n2ccc(C(F)(F)F)n2)cc1	ADAM10 inh 30 | ADAM10 confirm inactive | ADAM17 ctr inactive
Cc1ccccc1NC(=O)CN1C(=O)CSc2ccc(S(=O)(=O)N3CCCCC3)cc21	none
O=C1C(=O)N(C2CCCC2)C(=O)N1Cc1c(F)cccc1Cl	ADAM10 inh 21 | ADAM10 confirm inactive | ADAM17 ctr inactive
Cc1cc(Cl)ccc1NC(=O)CN1CCC(C(O)(c2ccccc2)c2ccccc2)CC1	ADAM10 inh 26, ADAM17 inh 8.7 | ADAM10 confirm inactive | ADAM17 ctr inactive
COc1cccc(Oc2nccc(N(C)C)c2C#N)c1	none
CC(=O)Nc1c(Cl)cc(Cl)c2c1Cc1cc(Cl)ccc1-2	none
Cc1ccc(C(=O)Nc2ccccc2Oc2ccccc2)cc1[N+](=O)[O-]	ADAM10 inh 22 | ADAM10 confirm inactive | ADAM17 ctr inactive
CCC(CO)Oc1cc(NCc2ccc(Cl)cc2Cl)c2ncn(C(C)C)c2c1 (stereo not drawn)	ADAM10 inh 22.2 | ADAM10 confirm inactive | ADAM17 ctr inactive
COCc1[nH]nc2c1C(c1ccc(F)cc1)N(Cc1ccccc1)C2=O (stereo not drawn)	none
CCC(=O)N1CCc2cc(Br)c(S(=O)(=O)N3CCC(C(=O)NC(C)(C)C)CC3)cc21	none
CCN(Cc1ccccc1)S(=O)(=O)c1ccc(S(=O)(=O)N(Cc2ccccn2)Cc2ccco2)cc1	none
Cc1nc(C(F)(F)F)ccc1C(=O)N1CCC1(C)C(=O)NS(=O)(=O)c1ccc2ccccc2c1 (stereo not drawn)	none
O=C(COC(=O)CCSc1ccccc1Cl)Nc1ccc(F)cc1F	ADAM10 inh 23 | ADAM10 confirm inactive | ADAM17 ctr inactive
COc1ccccc1-c1c(-c2ccc(OCC(=O)NN)cc2O)n[nH]c1C(F)(F)F	none
COc1ccc(CCn2c(=N)c(C(=O)NCCN3CCOCC3)cc3c(=O)n4ccccc4nc32)cc1OC	none
N#Cc1cccc(-c2csc(C(O)(c3ccccc3)C(F)(F)F)n2)c1 (stereo not drawn)	ADAM10 inh 20 | ADAM10 confirm inactive | ADAM17 ctr inactive
CCC(C(=O)OCC(=O)Nc1cc(C)ccc1OC)c1ccccc1 (stereo not drawn)	none
Cc1ccccc1Cn1cc(S(=O)(=O)CC(=O)Nc2nccs2)c2ccccc21	ADAM10 inh 23 | ADAM10 confirm inactive | ADAM17 ctr inactive
O=[N+]([O-])c1ccc(-c2cnc(SCc3ccccc3Cl)[nH]2)cc1	ADAM10 inh 20.1 | ADAM10 confirm inactive | ADAM17 ctr inactive
O=C(COc1ccc2c3c(c(=O)oc2c1)CCC3)N1CCCCC1	none
COc1ccccc1CCC(=O)Nc1cccc(S(=O)(=O)N2CCCCCC2)c1	ADAM10 inh 23 | ADAM10 confirm inactive | ADAM17 ctr inactive
c1nc(SSc2ncnc3nc[nH]c23)c2[nH]cnc2n1	none
COc1ccc(-c2cn[nH]c2-c2ccc(OCc3ccccc3F)cc2O)cc1OC	ADAM10 inh 23 | ADAM10 confirm inactive | ADAM17 ctr inactive
CCOC(=O)c1c(-c2ccccc2)csc1NC(=O)CSc1ccccc1	none
O=C1/C(=C/c2cccs2)N=C(c2cccs2)N1Nc1ccccc1	ADAM10 inh 25.5 | ADAM10 confirm inactive | ADAM17 ctr inactive
CN1C(=O)Cc2cc(S(=O)(=O)N3CCN(c4ccc(Cl)cc4)CC3)ccc21	ADAM10 inh 21 | ADAM10 confirm inactive | ADAM17 ctr inactive
CCOc1cc(S(=O)(=O)Nc2ccc(CC)cc2)ccc1Cl	ADAM10 inh 25 | ADAM10 confirm inactive | ADAM17 ctr inactive
O=C(NCCn1cc(SCc2ccccc2)c2ccccc21)c1c(F)cccc1F	ADAM10 inh 24 | ADAM10 confirm inactive | ADAM17 ctr inactive
Cc1ccc(CN2CCCCC(NC(=O)c3ccccc3C)C2=O)cc1 (stereo not drawn)	none
Cc1nc(CNS(=O)(=O)c2ccc(F)cc2)cs1	none
O=C(c1cccc(Cl)c1)N1CCC(=O)N([C@H](COCc2cccc(Cl)c2)Cc2ccccc2)CC1	ADAM10 inh 19.9 | ADAM10 confirm inactive | ADAM17 ctr inactive
COC(=O)C1CN(Cc2ccc(OC)cc2)CCS(=O)(=O)N1Cc1cn(Cc2ccc(Cl)cc2)nn1 (stereo not drawn)	none
OC(c1ccc(Cl)c(F)c1)c1ncc(-c2ccc(Cl)cc2)[nH]1 (stereo not drawn)	ADAM10 inh 20 | ADAM10 confirm inactive | ADAM17 ctr inactive
COC(=O)[C@H](C(C)C)N1CCc2nnn(Cc3ccc(C)cc3)c2-c2cc(F)ccc2S1(=O)=O	none
Cc1[nH]n2c(=O)cc(-c3ccc([N+](=O)[O-])cc3)nc2c1-c1ccccc1	ADAM10 inh 23 | ADAM10 confirm inactive | ADAM17 ctr inactive
Nc1cc([N+](=O)[O-])cc2oc(-c3ccccc3)cc12	ADAM10 inh 25 | ADAM10 confirm inactive | ADAM17 ctr inactive
CCOC(=O)N1C(=O)C[C@](Sc2ccc(OC)cc2)(C(=O)N(C)C)[C@H]1c1ccc(OC)cc1	none
O=S1(=O)c2c(NCc3ccco3)cccc2Oc2ccccc2CN1Cc1cn(Cc2ccc(F)cc2)nn1	none
O=C(COC(=O)CCc1c[nH]c2ccccc12)NC(c1ccccc1)c1ccccc1	ADAM10 inh 24 | ADAM10 confirm inactive | ADAM17 ctr inactive
COc1ccc(-c2noc(CCC(=O)N3CCN(c4ccccc4Cl)CC3)n2)cc1	none
CNC(=S)NNC(=O)c1noc(C)c1C(=O)N1CCN(C(c2ccccc2)c2ccccc2)CC1	ADAM10 inh 32 | ADAM10 confirm inactive | ADAM17 ctr inactive
Cc1ccc(S(=O)(=O)N(C)C)cc1NC(=O)COC(=O)CCC1CCCC1	none
